The values that follow come from PubChem BioAssay (NCATS).

Records with an inconclusive call do not appear. The source made the active and inactive calls. Calls follow the shape of the dose curve; as a rule, active = well fitted curve in the direction sought with a large enough effect; inconclusive = small, poorly fitted or top-dose-only effect, or another doubt; inactive = no such curve, though single readings can be large; an effect the other way counts as inactive or inconclusive.

One assay can be described thus: Primary redox qHTS assay for identification of artifact compounds. (AID 1845223). To be noted: Amplex Red/HRP redox cycling with DTT, fluorescence; series mostly up to 53.8 µM; redox activity (% of DA3003): at the top concentration. The essentials: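 Amplex Red (25 uM) and HRP (250 mU/mL) in HBSS, with compounds for 15 min, then 250 uM DTT for 30 min, room temperature, dark. Fluorescence 525/598 nm read; normalized to DMSO and 10 uM DA3003; Hill fit.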
On the technique in general: qHTS replaces the single test concentration by a dilution series.
With `C[C@H](c1ccc(F)cc1CCCC(=O)O)N(c1cc(F)ccc1F)S(=O)(=O)c1ccc(Cl)cc1`, the “redox activity (% of DA3003)” value is 11.6% (inactive).
On the same count and under the same terms, the value for `c1ccc(-c2oc3ncnc(NC[C@@H]4CCCO4)c3c2-c2ccccc2)cc1` was 4.96% (inactive); that for `CC(C)CNc1ccnc(NCc2csc(-c3ccccc3)n2)n1` was -6.5% (inactive).
`CCN1C[C@H](C)n2c(c(O)c3c(=O)n(Cc4ccc(F)c(Cl)c4)nc(C(=O)NC)c32)C1=O`: the molecule was called inactive.
As for `CCc1cccc(CC)c1NC(=O)N1Cc2[nH]nc(NC(=O)c3ccc(N4CCN(C)CC4)cc3)c2C1`, the “redox activity (% of DA3003)” value is -2.01% (inactive).
In the case of `Cn1cnc(-c2cc3nccc(Oc4ccc(NC(=S)NC(=O)Cc5ccccc5)cc4F)c3s2)c1`, the “redox activity (% of DA3003)” value is -7.77% (inactive).
Same read-out and setting: the value for `c1cc(OCCN2CCCCC2)cc(-c2n[nH]c3ccc(-c4ncn[nH]4)cc23)c1` was -0.503% (inactive).
On the same count and under the same terms, the value for `CCNC(=O)c1noc(-c2cc(C(C)C)c(O)cc2O)c1-c1ccc(CN2CCOCC2)cc1` was -3.03% (inactive); that for `COc1cc2ncnc(Nc3cc(Br)c(O)c(Br)c3)c2cc1OC` was -2.31% (inactive); that for `COc1ccc(CCC(=O)Nc2nc3ccc(Cl)cc3s2)cc1OC` was -5.49% (inactive).

Another assay in a line: Quantitative High-Throughput drug screen in 47 multiple myeloma cell lines against the NCATS MIPE library collection: FR4_PLB cell viability assay (AID 1918924; also: nearly all actives have a fitted effect of over 35% in size; also: potency is read from the fitted curve at half-maximal effect). The conditions noted are these: FR4_PLB myeloma cells viability, CellTiter-Glo ATP, 48 h; series mostly up to 45.8 µM; viability (% of DMSO control): at the top concentration. The essentials:
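Luminescent ATP measurement with CellTiter-Glo gives viability, scaled between DMSO-only wells (100%) and media-only wells (0%). Cells, 500 per well, faced library compounds for 48 hours at 37C.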
For orientation: Cellular ATP, detected with luciferase, serves as a proxy for viable cell number.
For `CS(=O)(=O)c1ccc(C2=C(c3ccccc3)C(=O)OC2)cc1`, the “viability (% of DMSO control)” value is 112% (inactive).
The same measure, in the same setting: the value for `COc1nccc(-c2c(-c3ccc(F)cc3)ncn2C2CCC(O)CC2)n1` (stereo not given) was 90.9% (inactive).
Turning to `CNC1CCC(N(Cc2cccc(-c3ccncc3)c2)C(=O)c2sc3ccccc3c2Cl)CC1` (stereo not given), the Potency is 20.9 µM (active).
As for `CCCCC(F)(F)[C@@]1(O)CC[C@H]2[C@H](CC(=O)[C@@H]2CCCCCCC(=O)O)O1`, the “viability (% of DMSO control)” value is 131% (inactive).
Turning to `CC1(COc2ccc3c(c2)ncn3-c2ccc3cccc(N4CCC(N)CC4)c3n2)COC1`, the Potency was 1.48 µM (active).
Still for that read-out and setting: the value for `Nc1ncnc2c1c(-c1cccc(OCc3ccccc3)c1)cn2C1CC(CN2CCC2)C1` (stereo not given) was 16.6 µM (active).

The nature of the next assay: Quantitative High-Throughput drug screen in 47 multiple myeloma cell lines against the NCATS MIPE library collection: Delta47_JCRB cell viability assay (AID 1918925; also: nearly all actives have a fitted effect of over 45% in size; also: potency is read from the fitted curve at half-maximal effect). The conditions noted are these: Delta47 myeloma viability, CellTiter-Glo ATP, 48 h; series mostly up to 45.8 µM; viability (% of DMSO): at the top concentration. Summed up:
(§1)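 Relative luminescence from CellTiter-Glo served as the viability signal, referenced to DMSO-treated (100%) and cell-free medium (0%) controls. Treatment lasted 48 hours at 37C with 500 cells per well.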
Take `Cc1cccc2c1CC[C@H](CN1CCC(c3c(Cl)cccc3Cl)CC1)C[C@@H]2O`: the Potency was 16.6 µM (active).
In the case of `Cc1ccc2c(c1)c1c(n2CCc2ccc(C)nc2)CCN(C)C1`, the “viability (% of DMSO)” value was 99.8% (inactive).
Same read-out and setting: for `CCCCn1c(=O)n(Cc2ccccc2F)c(=O)c2[nH]c(Cc3ccc(NC(C)=O)cc3)nc21` the value was 67.3% (inactive).
With `Cn1c(=O)c(-c2c(Cl)cccc2Cl)cc2cnc(Nc3cccc(C(=O)O)c3)nc21`, the “viability (% of DMSO)” value is 118% (inactive).
With `Cc1c(C(=O)Nc2ccc(N3C[C@@H](C)O[C@@H](C)C3)nc2)cccc1-c1ccc(OC(F)(F)F)cc1`, the Potency was 4.69 µM (active).
Take `O=C(CC12CC3CC(CC(C3)C1)C2)Nc1cccc2nc(NCCNCCO)ccc12`: the Potency is 2.64 µM (active).
`CCN1CCC(n2cc(CNc3cc(Cl)c4ncc(C#N)c(Nc5ccc(F)c(Cl)c5)c4c3)nn2)CC1`: the Potency is 14.8 µM (active).
Regarding `Cc1cnc(-c2cc(N3CCN(C(=O)CCS(C)(=O)=O)CC3)ncc2Cl)c(C)c1`, the “viability (% of DMSO)” value is 110% (inactive).
Still for that read-out and setting: for `CN(C)c1nc(Cc2ccc(NC(=O)c3ccc(C(F)(F)F)cc3)cc2)nc(N(C)C)c1CC(=O)O` the value was 148% (inactive).
Take `C[C@H](c1ccc(F)cc1CCCC(=O)O)N(c1cc(F)ccc1F)S(=O)(=O)c1ccc(Cl)cc1`: the Potency was 20.9 µM (active).
As to `CC(C)CNc1ccnc(NCc2csc(-c3ccccc3)n2)n1`, the Potency is 2.35 µM (active).
The same measure, in the same setting: the value for `CNC1CCC(N(Cc2cccc(-c3ccncc3)c2)C(=O)c2sc3ccccc3c2Cl)CC1` (stereo not given) was 7.43 µM (active).
The same measure, in the same setting: for `CCc1cccc(CC)c1NC(=O)N1Cc2[nH]nc(NC(=O)c3ccc(N4CCN(C)CC4)cc3)c2C1` the value was 5.9 µM (active).
Turning to `CCCCC(F)(F)[C@@]1(O)CC[C@H]2[C@H](CC(=O)[C@@H]2CCCCCCC(=O)O)O1`, the “viability (% of DMSO)” value is 125% (inactive).
`c1cc(OCCN2CCCCC2)cc(-c2n[nH]c3ccc(-c4ncn[nH]4)cc23)c1`: the Potency is 13.2 µM (active).
`CCNC(=O)c1noc(-c2cc(C(C)C)c(O)cc2O)c1-c1ccc(CN2CCOCC2)cc1`: the Potency is 0.0662 µM (active).
Still for that read-out and setting: for `CC(C)(C)c1nc(-c2cccc(NS(=O)(=O)c3c(F)cccc3F)c2F)c(-c2ccnc(N)n2)s1` the value was 3.32 µM (active); for `Nc1ncnc2c1c(-c1cccc(OCc3ccccc3)c1)cn2C1CC(CN2CCC2)C1` (stereo not given), 0.372 µM (active).

A further assay can be described thus: Quantitative High-Throughput drug screen in 47 multiple myeloma cell lines against the NCATS MIPE library collection: EJM_DSMZ cell viability assay (AID 1918926; also: nearly all actives have a fitted effect of over 30% in size; also: potency is read from the fitted curve at half-maximal effect). The conditions noted are these: EJM myeloma cell viability, CellTiter-Glo ATP, 48 h; series mostly up to 45.8 µM; viability, % of control: at the top concentration. The essentials: as §1
For `C=CC(=O)Nc1cccc(Sc2nc(Nc3ccc(N4CCN(C)CC4)cc3)ncc2Cl)c1`, the Potency was 18.7 µM (active).
On the same count and under the same terms, the value for `Cc1cccc2c1CC[C@H](CN1CCC(c3c(Cl)cccc3Cl)CC1)C[C@@H]2O` was 18.7 µM (active).
As for `N#Cc1ccc(Oc2ccc3c(c2)COB3O)cc1`, the “viability, % of control” value is 79% (inactive).
The same measure, in the same setting: the value for `Cc1ccc2c(c1)c1c(n2CCc2ccc(C)nc2)CCN(C)C1` was 80.4% (inactive).
For the molecule `CC(=O)Nc1cccc(-n2c(=O)n(C3CC3)c(=O)c3c(Nc4ccc(I)cc4F)n(C)c(=O)c(C)c32)c1`, the Potency is 0.0372 µM (active).
Take `C[C@@H](NC(=O)c1ncnc(N)c1Cl)c1ncc(C(=O)Nc2cc(C(F)(F)F)c(Cl)cn2)s1`: the “viability, % of control” value is 98.7% (inactive).
On to `Cc1nc2c([nH]1)CCN(C(=O)c1ccc(NC(=O)c3ccccc3-c3ccccc3)cc1)c1ccccc1-2`, for which the “viability, % of control” value is 89.2% (inactive).
The same measure, in the same setting: the value for `O=C(Nc1cccc(C(F)(F)F)c1)Nc1cc(S(=O)(=O)NC2CC2)ccc1-c1ccsc1` was 89.9% (inactive).
As for `O=C(CC12CC3CC(CC(C3)C1)C2)Nc1cccc2nc(NCCNCCO)ccc12`, the Potency is 11.8 µM (active).
Consider `COC(=O)N1CCN(Cc2cccc(NC(=O)Nc3ccc(C)nc3)c2F)CC1`, for which the “viability, % of control” value is 87.3% (inactive).
Still for that read-out and setting: the value for `CS(=O)(=O)c1ccc(C2=C(c3ccccc3)C(=O)OC2)cc1` was 91.9% (inactive).
With `CCN1CCC(n2cc(CNc3cc(Cl)c4ncc(C#N)c(Nc5ccc(F)c(Cl)c5)c4c3)nn2)CC1`, the Potency was 10.5 µM (active).
For `Cc1cnc(-c2cc(N3CCN(C(=O)CCS(C)(=O)=O)CC3)ncc2Cl)c(C)c1`, the Potency was 0.0132 µM (active).
As to `CN(C)c1nc(Cc2ccc(NC(=O)c3ccc(C(F)(F)F)cc3)cc2)nc(N(C)C)c1CC(=O)O`, the “viability, % of control” value is 93% (inactive).
Turning to `Nc1ccc(-c2ccc3ncc4ccc(=O)n(-c5cccc(C(F)(F)F)c5)c4c3c2)cn1`, the Potency is 0.0187 µM (active).
On to `CCN1C[C@H](C)n2c(c(O)c3c(=O)n(Cc4ccc(F)c(Cl)c4)nc(C(=O)NC)c32)C1=O`, for which the “viability, % of control” value is 123% (inactive).
Take `CCCCC(F)(F)[C@@]1(O)CC[C@H]2[C@H](CC(=O)[C@@H]2CCCCCCC(=O)O)O1`: the “viability, % of control” value was 96.3% (inactive).
Consider `c1cc(OCCN2CCCCC2)cc(-c2n[nH]c3ccc(-c4ncn[nH]4)cc23)c1`, for which the Potency is 33.2 µM (active).
The same measure, in the same setting: for `CC(C)(C)c1nc(-c2cccc(NS(=O)(=O)c3c(F)cccc3F)c2F)c(-c2ccnc(N)n2)s1` the value was 20.9 µM (active); for `COc1cc2ncnc(Nc3cc(Br)c(O)c(Br)c3)c2cc1OC`, 0.003 µM (active).
The same measure, in the same setting: for `COc1ccc(-c2ccc3ncc4c(c3c2)n(-c2ccc(N3CCNCC3)c(C(F)(F)F)c2)c(=O)n4C)cn1` the value was 0.0332 µM (active).
